# Data from PubChem BioAssay (NCI).
# About 83,000 compounds went through this panel and 20% of them were active in at least one assay; those are over-represented in the sample as a whole.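 Treatment: one concentration, 48 hours, 96-well format. Scoring: percent growth, with anything below 10 considered active.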 Activity calls are given as the source filed them.
# Tested on: UACC-257 melanoma
# Test: NCI-60 one-dose screen, 48 h (100 = growth as untreated, 0 = no growth, -100 = all killed)
# Details: 10 µM unless noted
row,SMILES,growth
1,CCN1C(=O)N(CC)C2C1NN=c1s/c(=C\c3ccccc3F)c(=O)n12 (stereo not given),53.1% (inactive)
2,O=C(CSC(=S)n1cnnc1)NC(=O)c1ccccc1,113% (inactive)
3,CC(=O)n1nc(C(=O)OC(C)(C)c2ccccc2)c2ccccc21,89.5% (inactive)
4,Oc1c(I)cc(I)cc1CNCc1ccccn1,15.4% (inactive)
5,COc1ccc(C(=O)Nc2cccc(-c3cc(=O)c4c(OC)c(OC)c(OC)cc4o3)c2)cc1,105% (inactive)
6,COc1ccccc1NC(=O)N=Nc1c(O)[nH]c2ccccc12,89% (inactive)
7,O=C(CSc1nnc(-c2cnccn2)n1-c1ccccc1)c1ccc(Cl)cc1,96% (inactive)
8,COc1ccc(/C=C(\C#N)n2nnc3ccc(Cl)cc32)cc1,76.3% (inactive)
9,Cc1ccc(C[P+](c2ccccc2)(c2ccccc2)c2ccccc2)cc1,3.36% (active)
10,COc1ccc2[nH]c(C(=O)N3CCN(C(=O)OCc4ccc5c(Cl)cc(Cl)c(O)c5n4)CC3)cc2c1,-43.2% (active)
11,COc1ccc(C(=O)/C=C/c2c(C(F)(F)F)nc3ccccn23)cc1OC,30.5% (inactive)
12,Cn1c(=O)c2nc(/C=C/c3ccccc3)c(=O)[nH]c2n(C)c1=S,112% (inactive)
13,Cc1c[n+](Cc2ccc3ccccc3c2)cn1Cc1ccc2ccccc2c1,-26.1% (active)
14,O=C1/C(=C/c2ccccc2O)CC/C1=C\c1ccccc1O,86.3% (inactive)
15,N#Cc1ccc2c(c1)C(=O)c1c-2n(CCCN)c(=O)c2cc([N+](=O)[O-])ccc12,-100% (active)
